# ± gives the standard deviation of the averaged measurements.
# System: E. coli BW25113 marRABp lux reporter
# Test: promoter activity interaction Z-score (Lux/OD deviation from empty-vector control); higher = stronger promoter induction by the compound
# Method: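 E. coli BW25113 (wild type or ΔmarA/ΔsoxS/Δrob) carrying pTU175 luxCDABE promoter reporters was grown in LB in 384-well plates at 37°C with each of 94 compounds at 4 two-fold concentrations, in biological duplicates. Luminescence and OD600 were read every 30 min for 12 h and integrated as AUC over 8 h (0-8 h WT, 1-9 h mutants). Lux AUC was divided by OD AUC; the interaction score is the residual of a Huber robust fit of each promoter against the empty-vector control, then Z-transformed per promoter.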
compound,measurement,setting,value
C[C@@H](O)[C@H]1C(=O)N2C(C(=O)O)=C(SCCNC=N)C[C@H]12 [Imipenem],promoter activity interaction Z-score,"0.02 µg/ml, genetic background: wild type",0.316 ± 0.21
same,promoter activity interaction Z-score,"0.02 µg/ml, genetic background: ΔmarA",0.592 ± 0.32
same,promoter activity interaction Z-score,"0.02 µg/ml, genetic background: Δrob",0.0424 ± 0.11
same,promoter activity interaction Z-score,"0.02 µg/ml, genetic background: ΔsoxS",0.106 ± 0.074
same,promoter activity interaction Z-score,"0.04 µg/ml, genetic background: wild type",0.381 ± 0.44
same,promoter activity interaction Z-score,"0.04 µg/ml, genetic background: ΔmarA",0.269 ± 0.79
same,promoter activity interaction Z-score,"0.04 µg/ml, genetic background: Δrob",-0.0178 ± 0.16
same,promoter activity interaction Z-score,"0.04 µg/ml, genetic background: ΔsoxS",0.0651 ± 0.041
same,promoter activity interaction Z-score,"0.079 µg/ml, genetic background: wild type",0.087 ± 0.15
same,promoter activity interaction Z-score,"0.079 µg/ml, genetic background: ΔmarA",-0.0931 ± 0.047
same,promoter activity interaction Z-score,"0.079 µg/ml, genetic background: Δrob",0.0397 ± 0.03
same,promoter activity interaction Z-score,"0.079 µg/ml, genetic background: ΔsoxS",0.0374 ± 0.049
same,promoter activity interaction Z-score,"0.16 µg/ml, genetic background: wild type",0.129 ± 0.28
same,promoter activity interaction Z-score,"0.16 µg/ml, genetic background: ΔmarA",-0.0426 ± 0.31
same,promoter activity interaction Z-score,"0.16 µg/ml, genetic background: Δrob",-0.0898 ± 0.17
same,promoter activity interaction Z-score,"0.16 µg/ml, genetic background: ΔsoxS",0.217 ± 0.23
C[C@H]1c2cccc(O)c2C(=O)C2=C(O)[C@]3(O)C(=O)C(C(N)=O)=C(O)[C@@H](N(C)C)[C@@H]3[C@@H](O)[C@@H]21 [Doxycycline],promoter activity interaction Z-score,"0.064 µg/ml, genetic background: wild type",0.973 ± 0.17
same,promoter activity interaction Z-score,"0.064 µg/ml, genetic background: ΔmarA",2.43 ± 0.098
same,promoter activity interaction Z-score,"0.064 µg/ml, genetic background: Δrob",0.676 ± 0.28
same,promoter activity interaction Z-score,"0.064 µg/ml, genetic background: ΔsoxS",1.01 ± 0.13
same,promoter activity interaction Z-score,"0.13 µg/ml, genetic background: wild type",2.72 ± 0.47
same,promoter activity interaction Z-score,"0.13 µg/ml, genetic background: ΔmarA",4.3 ± 0.47
same,promoter activity interaction Z-score,"0.13 µg/ml, genetic background: Δrob",1.1 ± 0.25
same,promoter activity interaction Z-score,"0.13 µg/ml, genetic background: ΔsoxS",2.28 ± 0.13
same,promoter activity interaction Z-score,"0.26 µg/ml, genetic background: wild type",3.51 ± 0.065
same,promoter activity interaction Z-score,"0.26 µg/ml, genetic background: ΔmarA",2.23 ± 1.1
same,promoter activity interaction Z-score,"0.26 µg/ml, genetic background: Δrob",0.478 ± 0.55
same,promoter activity interaction Z-score,"0.26 µg/ml, genetic background: ΔsoxS",3.1 ± 0.92
same,promoter activity interaction Z-score,"0.51 µg/ml, genetic background: wild type",0.833
CC(=O)C(NC(=O)C(C)C(O)C(C)NC(=O)C(NC(=O)c1nc(C(CC(N)=O)NCC(N)C(N)=O)nc(N)c1C)C(O[C@@H]1O[C@@H](CO)[C@@H](O)[C@H](O)[C@]1(C)O[C@@H]1OC(CO)[C@H](O)[C@](O)(C(N)=O)[C@H]1O)c1cnc[nH]1)C(=O)NCCC1=NC(c2nc(C(N)=O)cs2)CS1 (some centres undefined) [Phleomycin],promoter activity interaction Z-score,"0.62 µg/ml, genetic background: wild type",1.05 ± 0.22
same,promoter activity interaction Z-score,"0.62 µg/ml, genetic background: ΔmarA",2.57
same,promoter activity interaction Z-score,"0.62 µg/ml, genetic background: Δrob",1.98
same,promoter activity interaction Z-score,"0.62 µg/ml, genetic background: ΔsoxS",1.57
same,promoter activity interaction Z-score,"1.2 µg/ml, genetic background: wild type",2.71 ± 0.25

# Source: the supplement of paper PMC12282887
